These results are taken from PubChem BioAssay AID2685 (National Center for Advancing Translational Sciences (NCATS), 2010).

The campaign covered roughly 320,000 compounds. About 2,100 (0.66%) were called active. About 53% were inconclusive and are not listed. Calls follow the shape of the dose curve; as a rule, active = well fitted inhibition curve with a large enough effect in the signal ratio, with a control signal flat (not every such curve was filed as active); inconclusive = small, poorly fitted or top-dose-only effect, or effect the other way, or a change in a side signal; inactive = flat fitted curve, though single readings scatter; the % refers to the signal ratio. The entries come from a sample that favours actives as a whole.
Potency is read from the fitted curve at half-maximal effect.

A short description of the assay: qHTS Assay for Lipid Storage Modulators in Drosophila S3 Cells.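 As to cell number change: cells counted by Cell Tracker Red CMTPX staining in the red channel.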 Particulars: BODIPY lipid droplet fluorescence, 18-24 h, cells fed with added oleic acid; cell number change: measured here: cell count max response; series mostly up to 46.1 µM. In outline: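 Laser-scanning cytometry quantifies lipid droplet accumulation (500–530 nm total intensity; droplet/cell object ratio) in oleic acid-fed (400 uM added) Drosophila S3 cells treated with a concentration series. 20 uM Triacsin C defined 100% inhibition.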
With `CCOc1ccc(N(CC(=O)NC2CCCCCC2)S(=O)(=O)c2ccccc2)cc1`, the Potency result was “inactive” and the cell number change was 24.3%.

Consider `CCCCC(CCC(=O)O)(C(=O)OCC)c1csc(Nc2ccccc2)n1` (stereo not drawn), for which the Potency entry was “inactive” and the cell number change was 0.537%.

In the case of `O=C1NC(=O)N(Cc2ccccc2)C1=O`, the Potency result was “inactive” and the cell number change is -0.926%.

`Cc1ncoc1C(=O)N1CCCC(C(=O)c2cccc3ccccc23)C1` (stereo not drawn): the Potency result is “inactive” and the cell number change was 6.72%.

`O=C(CSc1nc2ccc(S(=O)(=O)N3CCOCC3)cc2[nH]1)N1CCOCC1`: the Potency is 18.4 µM (active) and the cell number change is 8.23%.

Consider `CNc1cc([N+](=O)[O-])ccc1N/C=C/C(=O)c1cccs1`, for which the Potency entry was “inactive” and the cell number change amounted to -14.6%.

For the molecule `O=C(CSc1ncnc2c1nnn2Cc1ccccc1)NC1CCCCC1`, the Potency entry is “inactive” and the cell number change is -19.4%.

For the molecule `Cc1ccc(NS(=O)(=O)c2ccc(NS(=O)(=O)c3cccs3)cc2)cc1`, the Potency result is “inactive”.

Regarding `CC(C)(C)c1ccc(/C=N/NC(=O)C2CCCC2)cc1`, the Potency result was “inactive” and the cell number change came out at -15.9%.

As for `Cc1ccc(S(=O)(=O)Nc2nnc(CC(C)(C)C)s2)cc1`, the Potency entry is “inactive” and the cell number change is -2.43%.

Consider `O=C(OCc1cc(Cl)ccc1OC(F)F)c1cccnc1`, for which the Potency entry is “inactive” and the cell number change was 13.9%.

As for `COc1ccc(S(=O)(=O)N(C)CC(=O)N2CCC(C(N)=O)CC2)cc1`, the Potency is 14.6 µM (active) and the cell number change was -9.84%.

Regarding `c1ccc(Cc2nnc3sc(-c4ccccn4)nn23)cc1`, the Potency entry is “inactive”.

Turning to `CC1CC(C)CN(CCCNC(=O)C2CCCN(c3ncnc4c3nc3n4CCCCC3)C2)C1` (stereo not drawn), the Potency result was “inactive” and the cell number change is 27%.

`Cc1ccccc1-c1nnc(SCC(=O)N2CCCC2)o1`: the Potency result is “inactive” and the cell number change is 9.17%.

Consider `COc1ccc2[nH]cc(CCNC(=O)C3CCCCC3)c2c1`, for which the Potency result is “inactive” and the cell number change was -11.3%.

In the case of `CC(=O)N1CCc2cc(S(=O)(=O)Nc3ccc(C)cc3)ccc21`, the Potency result was “inactive” and the cell number change amounted to 8.46%.

For the molecule `CC(C)c1nc2sc3c(=O)[nH]c(=S)[nH]c3c2c2c1CCC2`, the Potency is 20.6 µM (active) and the cell number change was 5.1%.

Turning to `O=C(OCc1ccc(Cl)cc1)c1cnccn1`, the Potency is 7.31 µM (active) and the cell number change was 23.8%.

On to `CCC(CC)C(=O)Nc1nnc(S(=O)(=O)N2CCCc3ccccc32)s1`, for which the Potency result was “inactive” and the cell number change was determined as -8.08%.

Consider `N#C/C(=C\C1=C(N2CCOCC2)C(=C/c2cccc([N+](=O)[O-])c2)/CC1)C(=O)Nc1ccccc1F`, for which the Potency is 2.06 µM (active) and the cell number change is 1.41%.

Turning to `COc1ccc(NC(=O)CSc2nc3ccccc3nc2N2CCCC2)cc1`, the Potency result is “inactive” and the cell number change came to -11.5%.

In the case of `CCCN(CCC)Cc1c(C(=O)N/N=C/c2c[nH]c3ccccc23)nnn1-c1nonc1N`, the Potency entry is “inactive” and the cell number change is 9.46%.

Turning to `COc1ccc(C(=O)O)cc1S(=O)(=O)Nc1cc(Cl)ccc1N1CCOCC1`, the Potency result was “inactive” and the cell number change was 11.4%.

On to `CCc1ccc(CN2CCCC(CCC(=O)N3CCN(c4ccccn4)CC3)C2)o1` (stereo not drawn), for which the Potency result was “inactive” and the cell number change was 5.55%.
